Screens: PubChem, several laboratories
The list is not random: actives were taken first. Their share in the collection is about 1.4%.
PrP 5UTR inh = suppresses PrP 5' UTR mRNA reporter expression | cell-based PrP 5' UTR mRNA reporter, plate reader | inhibition, % (no concentration beside the values) | actives 0.35% (n = 340,000) | AID 488862; in the data active means inhibition above about 52%; further: 0 = median of the neutral control wells
Vc quorum ag = inducers of Vibrio cholerae quorum light production without autoinducers. V. cholerae BH1578 lux reporter, luminescence, 6 h. actives 0.16% (n = 350,000). AID 588436. activation, % at 18.7 µM; in the data active means activation mostly above about 9.7%, no sharp cut-off
SSB-PriA inh = blocks PriA binding to SSB C-terminal tail; AlphaScreen SSBct-PriA binding, biotinylated peptide; inhibition, % at 33 µM; actives 0.6% (n = 430,000); in the data active means inhibition mostly above about 37%, no sharp cut-off; inactive means mostly below about 20%;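 further: plate controls were negative control peptide for no effect and reference peptide for full effect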
FadD28 binding = inhibitors of Mycobacterium tuberculosis FadD28 bisubstrate binding | FadD28 bisubstrate probe binding, fluorescence polarization | inhibition, % at 12.5 µM | actives 0.22% (n = 360,000) | AID 588549; in the data active means inhibition above about 8.5%, passing the limit was not always enough
PrPC TRFRET = cell surface PrPC inhibition, primary TR-FRET screen. AID 720596. inhibition, % at 13.8 µM. actives 0.43% (n = 370,000). TR-FRET read-out; in the data active means inhibition above about 24%; further: 0% = median of the test wells and 100% = reference compound wells
PrP 5UTR single = prion 5' UTR mRNA inhibition, cherry-pick retest; inhibition, % at 2.5 µM; AID 504592; actives 48% (n = 1,100); shares compounds with PrP 5UTR inh; cell-based prion protein 5' UTR reporter, plate reader; in the data active means inhibition above about 54%
PrPC confirm = confirmation of inhibitors of cell surface human prion protein; actives 65% (n = 1,500); cell surface PrPC level, TR-FRET; shares compounds with PrPC TRFRET; inhibition, % at 13.8 µM; in the data active means inhibition above about 25%
LD9 cytotox = kills or reduces viability of LD9 cells in PrPc counter-screen | shares compounds with PrPC TRFRET | LD9 cells cytotoxicity, luminescence viability | inhibition, % at 13.8 µM | actives 29% (n = 1,500); in the data active means inhibition above about 9.5%
Active calls of the source: *; i = inactive; · = no result shown.

SMILES	PrP 5UTR inh	Vc quorum ag	SSB-PriA inh	FadD28 binding	PrPC TRFRET	PrP 5UTR single	others
Cc1ccc(NC(=O)CN(C)C(=O)C2COc3ccccc3O2)cc1 (stereo unspecified)	75*	i	-10	-1	-1	-9
CC1CCOC(=O)C=CC=CC(=O)OC2CC3OC4C5OC5(C)C(O)CC4(COC(=O)C1O)C2(C)C31CO1 (stereo unspecified)	82*	i	·	-3	84*	92*	PrPC confirm=101*;LD9 cytotox=46*
CC(O)C1C=CC=CC(=O)OC2CC3OC4C5OC5(C)C(O)CC4(COC(=O)C(O)C(C)CCO1)C2(C)C31CO1 (stereo unspecified)	70*	i	·	-1	92*	83*	PrPC confirm=99*;LD9 cytotox=40*
OCCN1CCN(CC/C=C2/c3ccccc3Sc3ccc(Cl)cc32)CC1	82*	i	-6	-5	-21	-19
CC(C)N1CCc2c(sc(NC(=O)Cc3ccccc3)c2C(N)=O)C1	-18	-1	-1	-1	-3	·
O=C(Nc1nccs1)c1cc2c(s1)CCCCC2	64*	i	-21	-2	4	72*
O=C(Nc1nc2cc3c(cc2s1)OCCO3)c1ccco1	78*	i	-7	-3	1	81*
O=[N+]([O-])c1nn(-c2ccc3c(c2)OCCO3)n(O)c1=NC1CCCC1	-28	1	-12	-1	-13	·
Cc1nc(SCC(=O)Nc2nc3ccccc3s2)c(C#N)c(C)c1C	93*	i	-6	-3	-8	93*
CC(=O)O[C@H]1C(=O)[C@@]2(C)C([C@H](OC(=O)c3ccccc3)[C@]3(O)C[C@H](OC(=O)[C@H](O)[C@@H](NC(=O)c4ccccc4)c4ccccc4)C(C)=C1C3(C)C)[C@]1(OC(C)=O)CO[C@@H]1C[C@H]2O (stereo partly specified)	56*	0	-1	-2	19	68*
O=C(NCc1ccc2c(c1)OCO2)C1CCN(c2nccn3nc(-c4ccc(F)cc4)cc23)CC1	·	·	-11	·	·	·
COc1cc(OC)c2c(-c3cccc(-c4ccc(C(C)=O)cc4)c3)cc(=O)oc2c1	64*	-2	-7	0	·	93*
Nc1ccc2c(c1)-c1ccc(F)cc1C2=O	81*	i	-15	-1	-3	-2
O=C(Nc1ccc2c(c1)OCCO2)c1csc2nc(-c3ccc(F)cc3)cn12	·	·	-16	·	·	·
COc1ccc(S(=O)(=O)NCC(c2ccc3c(c2)CCCN3C)N(C)C)cc1C (stereo unspecified)	·	·	37	·	·	·
Cc1nc2scc(-c3cccc(NC(=O)COc4ccc(F)cc4F)c3)n2c(=O)c1C	·	·	3	·	·	·
Cn1c(=O)c2c(nc(CN3CCN(c4ccccc4F)CC3)n2CCCc2ccccc2)n(C)c1=O	83*	i	-16	-1	0	-3
CC(C)c1ccc(NC(=O)Cn2nc(-c3cccs3)c3sc(N4CCCC4)nc3c2=O)cc1	·	·	-1	·	·	·
CC1=CC2OC3CC4OC(=O)C=CC=CC(C(C)O)OCC(O)C5(C)OC5C(=O)OCC2(CC1O)C4(C)C31CO1 (stereo unspecified)	94*	i	·	0	89*	93*	PrPC confirm=96*;LD9 cytotox=60*
Cc1cc(C)c(NC(=O)C(=O)NC[C@@H](c2cccs2)N2CCc3ccccc3C2)c(C)c1	·	·	-16	·	·	·
CN(C)c1ccc(NC(=O)Nc2cn(C)c3ccccc23)cc1	·	·	54	·	·	·
CC1=CC2OC3CC4OC(=O)C=CC=CC(=O)OCCC(C)C(O)C(=O)OCC2(CC1)C4(C)C31CO1 (stereo unspecified)	94*	i	·	-3	82*	93*	PrPC confirm=94*;LD9 cytotox=69*
COc1ccc(Cl)cc1NC(=O)CCn1cnc2ccccc2c1=O	70*	i	3	-3	9	-10
CC(C)(C)OC(=O)C[C@@H]1C/C=C/C[C@H](CC(=O)N[C@H](CO)Cc2ccccc2)C(=O)N2CCC[C@H]2COC1=O	·	·	-9	·	·	·
Fc1ccc(/C=N/N2CCCCC2)c(F)c1	-18	0	·	-2	-5	·
SMILES	PrP 5UTR inh	Vc quorum ag	SSB-PriA inh	FadD28 binding	PrPC TRFRET	PrP 5UTR single	others
CCc1c2c(nc3sc(C(=O)NCC4CCCO4)c(N)c13)CC(C)(C)CC2=O (stereo unspecified)	·	·	-17	·	·	·
COc1cc2c3c(c1)C(C)=CC(C)(C)N3C(=O)C2=O	79*	i	9	0	-19	-2
O=C(Nc1ccc(S(=O)(=O)N2CCCCCC2)cc1)c1ccco1	-47	-2	-8	-3	9	·
COc1ccc(C(=O)Nc2nnc(S(=O)(=O)N3CCC(C)CC3)s2)cc1OC	-24	i	-11	-2	3	·
CC[C@H](C)C=C(C)/C=C/C1=CC2=C(Cl)C(=O)[C@@](C)(OC(C)=O)C(=O)C2=CO1	·	·	2	·	·	·
COc1cc2c(c(OC)c1OC)-c1ccc(O)c(=O)cc1C(NC(C)=O)CC2 (stereo unspecified)	63*	-1	-1	1	-12	86*
COc1cccc(C(=O)Oc2cc3c4c(c2)C(C)=CC(C)(C)N4C(=O)C3=O)c1	-18	0	-6	-1	-25	·
O=C(NCC(c1cccnc1)N1CCN(c2ccc(F)cc2)CC1)C1CCCCC1 (stereo unspecified)	69*	i	-1	-2	-1	-13
CN1C(CCl)Nc2cc(Cl)c(S(N)(=O)=O)cc2S1(=O)=O (stereo unspecified)	77*	-1	-10	0	3	-15
O=C(Nc1ccc(N2CCOCC2)cc1)c1cnsn1	68*	1	-12	0	1	77*
CCOC(=O)c1ccccc1NC(=O)C1=COCCO1	4	i	-13	-4	-5	·
COc1ccc(S(=O)(=O)N=C2C=C(NS(=O)(=O)c3ccccc3)C(=O)c3ccccc32)cc1	·	·	3	·	·	·
COc1cc(C2C(C#N)=C(N)Oc3cc(N)ccc32)cc(OC)c1OC (stereo unspecified)	67*	i	8	-1	-9	88*
Cc1ccc(NC(=O)N2CC[C@H](S(C)(=O)=O)C2)cc1C	·	·	-12	·	·	·
O=C(Nc1nc2c(s1)CN(C(=O)CCn1ccc(=O)[nH]c1=O)CC2)c1ccccn1	·	·	-13	·	·	·
Nc1ncnc2c(C3OC(CO)C(O)C3O)c[nH]c12 (stereo unspecified)	95*	i	-14	-3	57*	97*	PrPC confirm=61*;LD9 cytotox=91*
